Screens (PubChem BioAssay)
An excerpt weighted towards active compounds, which were near 2.9% of everything screened.
Myeloid diff MLP: promotes myeloid progenitor differentiation; ER-HoxA9 myeloid progenitors, lysozyme-GFP differentiation, flow cytometry; calls only at 10 µM; 360,000 tested, 1% active; AID 624256;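 active = normalized GFP-positive differentiation at or above the plate's own cutoff, the solvent-only control mean plus 3 SD; inconclusive = no clear call, values can overlap the other calls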;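 also: cells exposed to compound for four days before flow analysis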
Rtt109 HAT inh: C. albicans Rtt109 histone acetyltransferase inhibition | purified Rtt109/Vps75, ThioGlo CoA-SH fluorescence, 4 h | inhibition, % at 34.9 µM | 330,000 tested, 0.16% active;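 active = inhibition of at least 50% in every replicate; inconclusive = best replicate reaches 50% inhibition but some replicates fall short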
HGIII-sPLA2 inh: Blocks human group III sPLA2 activity. Q9NZ20. QFRET BODIPY PC-A2 liposome hydrolysis, fluorescence. inhibition, % at 12.2 µM. 370,000 tested, 0.56% active. AID 743126;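 active = inhibition above mean plus 3 SD of compounds lying within the high and low control bounds, cut at about 19% in these data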;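 also: 0% = median of test compound wells and 100% = no enzyme DMSO wells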
Target sequence (Q9NZ20 whole entry, looked up): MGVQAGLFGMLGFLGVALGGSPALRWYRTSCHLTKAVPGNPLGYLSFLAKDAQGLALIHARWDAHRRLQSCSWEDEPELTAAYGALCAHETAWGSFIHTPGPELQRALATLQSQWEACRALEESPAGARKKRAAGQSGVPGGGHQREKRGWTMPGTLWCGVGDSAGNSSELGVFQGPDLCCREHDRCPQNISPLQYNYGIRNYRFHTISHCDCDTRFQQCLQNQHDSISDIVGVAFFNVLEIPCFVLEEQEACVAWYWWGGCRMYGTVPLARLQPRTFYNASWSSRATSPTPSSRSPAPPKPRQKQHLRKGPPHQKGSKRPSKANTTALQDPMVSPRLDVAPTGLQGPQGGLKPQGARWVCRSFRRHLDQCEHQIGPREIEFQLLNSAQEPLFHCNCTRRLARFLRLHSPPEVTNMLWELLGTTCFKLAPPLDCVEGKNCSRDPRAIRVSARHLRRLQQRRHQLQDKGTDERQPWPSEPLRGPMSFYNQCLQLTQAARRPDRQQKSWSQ
Cardio protect: protects H9c2 cardiomyocytes from peroxide injury; AID 588492; protection from H2O2 cell death, % at 20 µM; 360,000 tested, 0.63% active; H2O2 injury protection, ATPLite, 2 h;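 active = compounds giving at least 50% protection of heart cells from peroxide-induced death in the single-dose screen, raw or plate-pattern-corrected value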;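 also: 0% = DMSO wells with peroxide and 100% = DMSO wells without peroxide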
DAGLB inh: blocks human DAGLB lipase activity | Q8NCG7 | HEK293T DAGLB membrane lysate, EnzChek fluorogenic substrate | inhibition, % at 5.17 µM | 340,000 tested, 0.059% active | AID 504411; in the data active = inhibition above about 34%;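 also: 0% = enzyme with vehicle and 100% = wells lacking enzyme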
ABHD5 PLIN5 PPI: inhibitors of human ABHD5-perilipin-5 interaction | 360,000 tested, 0.78% active | Split G. princeps luciferase complementation, luminescence, 4 h | AID 602281 | inhibition, % at 4 µM;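 active = inhibition above the mean inhibition across every tested compound plus 3 SD, cut at about 22% in these data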;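 also: 0% = DMSO only wells and the 100% control is not disclosed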
Active calls of the source: *; i = inactive; ? = inconclusive; nt = not tested or not shown; + = active, no number.

SMILES	Myeloid diff MLP	Rtt109 HAT inh	HGIII-sPLA2 inh	Cardio protect	DAGLB inh	ABHD5 PLIN5 PPI
O=C(N/N=C/c1cc(Cl)ccc1O)c1ccccc1Br	?	nt	-9	77*	8	6
Cc1cc(C)n(CCc2nc(-c3ccco3)cs2)n1	i	9	-5	15	2	10
CC(C)C[C@H](NC(=O)N1CC(=O)Nc2ccccc21)C(=O)N[C@@H](Cc1c[nH]c2ccccc12)C(=O)O	i	0	-52	-3	1	-1
O=C(CSc1ccsc1[N+](=O)[O-])N1CCN(c2ccc(Cl)cc2)CC1	+	8	4	-11	2	-1
CC1(C)CC(N2CCCCC2)=CC(=[N+]2CCCCC2)C1	+	-3	6	-24	0	-2
Cc1nc2ccc(NC(=O)c3ccc(Br)o3)cc2s1	i	9	0	-8	-2	2
CC(=O)N(c1ccccc1)c1ccc([N+](=O)[O-])cc1[N+](=O)[O-]	+	-1	5	-5	0	-13
CC(=O)C(N=Nc1ccccc1)(Sc1nnc(-c2ccccc2)n1-c1ccccc1)C(C)=O	i	29	0	-6	-7	4
COc1ccc(C(=O)c2sc3nc(-c4ccccc4)ccc3c2N)cc1	+	7	nt	-6	-11	-10
CCNC(=S)N(CCc1c(C)[nH]c2ccc(F)cc12)Cc1cccnc1	i	2	7	1	3	8
COc1ccc([C@H]2CN(c3ccc(OC)cc3)C(=O)[C@@H]2CC(=O)Nc2ccc(Br)cc2)cc1	+	nt	-8	-16	2	-18
CCC(C)(C)NC(=O)C(c1ccco1)N(C(=O)c1csnn1)c1cccc(F)c1 (centres undefined)	+	7	2	9	0	8
CCc1nnc(NC(=O)CSc2nnc(CNc3ccc(OC)cc3)n2C)s1	i	nt	3	68*	-1	0
O=C1CC(C(=O)Nc2ccccc2)C2(CCCC2)O1 (centres undefined)	+	0	0	1	-3	-4
CN1C2=N[C@H](c3ccccc3)CC(=O)N2/C(=C\c2ccccc2)C1Cc1ccccc1 (some centres undefined)	nt	nt	0	nt	nt	nt
Cc1ccc(/C(O)=C/c2nc3cc(C)ccc3oc2=O)cc1	i	nt	8	-1	nt	7
CC(C)CC1COC(=O)N1 (centres undefined)	i	-8	2	4	1	-8
COc1ccc(-c2nn(-c3ccccc3)cc2N)cc1	+	-8	-5	-5	2	-26
N#Cc1ccc(S(=O)(=O)Nc2ccccc2N2CCOCC2)cc1	i	2	-9	-2	2	3
O=C(O)Cc1sc(Nc2cccc3ccccc23)nc1-c1ccc(F)cc1	i	-1	4	2	1	-19
O=C(Nc1cccc(-c2cnc3ccccc3n2)c1)c1cccc(NC(=O)c2ccco2)c1	i	-7	-6	61*	0	15
CC(C)c1ccc(C(=O)Nc2ccc(N3CCOCC3)cc2)cc1	+	2	5	-4	2	-4
COC(=O)C1=C(C)N=c2s/c(=C/c3ccoc3)c(=O)n2C1c1ccccc1 (centres undefined)	i	-14	nt	12	0	-6
CCC/C(C#Cc1ccc(N(C)C)cc1)=C1/c2ccccc2C(=O)N1c1ccccc1	+	-11	4	-5	-13	-3
O=C(O)Cc1sc(Nc2ccccc2)nc1-c1cccs1	+	6	-3	-3	1	-6
SMILES	Myeloid diff MLP	Rtt109 HAT inh	HGIII-sPLA2 inh	Cardio protect	DAGLB inh	ABHD5 PLIN5 PPI
NC(=O)c1ccc(Nc2nnc(-c3ccc(O)cc3)c3ccccc23)cc1	i	-2	-6	59*	1	4
CCC1CN(S(=O)(=O)c2ccc3c(c2)NC(=O)CC(=O)N3)c2cc(Cl)ccc2O1 (centres undefined)	i	-7	-26	66*	6	13
CCOC(=O)c1c(-c2ccc(C)o2)csc1NC(=O)CN1CCOCC1	i	0	-20	8	-5	5
Nc1cc(=O)[nH]c(SCC(=O)Nc2cccc([N+](=O)[O-])c2)n1	+	-12	2	8	0	-4
CCCCCOC(=O)C1C2C=CC3(CN(c4ccccc4C)C(=O)C13)O2 (centres undefined)	+	-13	2	-3	-1	7
COc1cc(C(=O)Nc2ccc(NC(=O)c3cccc(Cl)c3)nc2)cc(OC)c1OC	i	-2	-7	68*	-1	-50
CC(=O)Nc1cccc(C(=O)/C=C/c2ccco2)c1	i	-6	1	22	0	29*
COc1ccccc1CN1CC(C(=O)NCC2(O)CCCCC2)CCC1=O (centres undefined)	i	nt	-1	2	0	3
Cc1ccc2nc(NC(=S)NC(=O)c3ccc(OC(C)C)cc3)sc2c1	i	-2	10	-25	2	1
COC(=O)c1c(C)[nH]c(O)c1C=Nc1ccc(C(C)C)cc1	i	1	-15	12	-2	-1
O=C(COC(=O)Cn1[nH]c(=O)c2ccccc2c1=O)NNC(=O)c1ccc(Br)cc1	i	-2	-12	83*	0	-1
COc1ccc(OCC(=O)N/N=C/c2cccc3cccnc23)cc1	i	-1	-16	68*	1	-1
S=c1[nH]nc(-c2cc(-c3ccccc3)n[nH]2)n1/N=C/c1cccc2ccccc12	nt	nt	9	nt	nt	nt
CC(=O)Oc1cccc(/C=C2\Sc3ccccc3C2=O)c1	i	7	-9	-6	-8	22*
Cc1nnnn1/C(=C\c1ccccc1)C(=O)OCC(=O)NC(C)(C)C	i	0	14	4	1	13
CC(=O)N1CCc2cc(S(=O)(=O)CCC(=O)N3CCN(c4ccccc4F)CC3)ccc21	?	4	1	-3	3	-3
CN(C)C(=O)c1cccc(-c2cnc3c(NC=O)cc(-c4ccccc4N(C)C)cn23)c1	+	nt	-419	8	nt	0
